In the supplement of paper PMC6555819:

Columns and labels:
Test in all cases: PBM binding z-score (relative to random genomic background probes); higher = stronger binding; sequences stand for … in GC…GCGATTGACAGCGTAGAATGAAGG
[1] = tested on: FXR:RXRa (NR concentration 270 nM, RXRa partner concentration 90 nM)
In short: (§1)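 Regression normalization was applied to scanned fluorescence from custom Agilent 4×180K protein-binding microarrays. Before scanning, arrays were incubated 1 h with ligand-free nuclear receptor dimers, and binding was detected with antibodies against each partner (one per run). Binding z-scores use the random background probes as reference.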

[2] = tested on: LXRa:RXRa (NR concentration 270 nM, RXRa partner concentration 90 nM)
In short: as §1

[3] = tested on: LXRa homodimer (NR concentration 270 nM)
In short: as §1

[4] = tested on: LXRb:RXRa (NR concentration 270 nM, RXRa partner concentration 90 nM)
In short: as §1

[5] = tested on: LXRb homodimer (NR concentration 270 nM)
In short: as §1

[6] = tested on: PPARa:RXRa (NR concentration 270 nM, RXRa partner concentration 90 nM)
In short: as §1

[7] = tested on: PPARg:RXRa (NR concentration 180 nM, RXRa partner concentration 90 nM)
In short: as §1

[8] = tested on: PPARg:RXRa 270nM:90nM, anti-RXR (NR concentration 270 nM, RXRa partner concentration 90 nM)
In short: as §1

[9] = tested on: PPARg:RXRa 30nM:10nM, anti-RXR (NR concentration 30 nM, RXRa partner concentration 10 nM)
In short: as §1

[10] = tested on: PPARg:RXRa 90nM:30nM, anti-RXR (NR concentration 90 nM, RXRa partner concentration 30 nM)
In short: as §1

[11] = tested on: PPARg:RXRa DBDmut IVT, anti-RXR (DBD mutation: RXRa K156A/R161A, NR concentration 270 nM, RXRa partner concentration 90 nM)
In short: as §1

[12] = tested on: PPARg:RXRa IVT, anti-PPARg (NR concentration 270 nM, RXRa partner concentration 90 nM)
In short: as §1

[13] = tested on: PPARg DBDmut:RXRa IVT, anti-PPARg (DBD mutation: PPARg1 K132A/R137A, NR concentration 270 nM, RXRa partner concentration 90 nM)
In short: as §1

[14] = tested on: PPARg DBDmut IVT, anti-PPARg (DBD mutation: PPARg1 K132A/R137A, NR concentration 270 nM)
In short: as §1

[15] = tested on: PPARg homodimer (NR concentration 180 nM)
In short: as §1

[16] = tested on: PXR:RXRa (NR concentration 270 nM, RXRa partner concentration 90 nM)
In short: as §1

[17] = tested on: PXR homodimer (NR concentration 270 nM)
In short: as §1

[18] = tested on: RARa:RXR (NR concentration 270 nM, RXRa partner concentration 90 nM)
In short: as §1

[19] = tested on: RARa homodimer (NR concentration 270 nM)
In short: as §1

[20] = tested on: RARb:RXRa (NR concentration 270 nM, RXRa partner concentration 90 nM)
In short: as §1

## TGAATGAGGTTATAAAATCAGGGAACGTTGCAAA
[1]
  PBM binding z-score: 0.804
[2]
  PBM binding z-score: 0.908
[3]
  PBM binding z-score: -0.31
[4]
  PBM binding z-score: 1.02
[5]
  PBM binding z-score: 0.05
[6]
  PBM binding z-score: 2.15
[7]
  PBM binding z-score: 0.802
[8]
  PBM binding z-score: 1.19
[9]
  PBM binding z-score: 0.684
[10]
  PBM binding z-score: 1.09
[11]
  PBM binding z-score: 0.257
[12]
  PBM binding z-score: 1.47
[13]
  PBM binding z-score: 1.21
[14]
  PBM binding z-score: 0.504
[15]
  PBM binding z-score: 0.289
[16]
  PBM binding z-score: 0.62
[17]
  PBM binding z-score: -0.104
[18]
  PBM binding z-score: 0.96
[19]
  PBM binding z-score: -0.0179
[20]
  PBM binding z-score: 0.918

## AGTCAAAGTTCAGGACGAGGTAACGTGAAGCACG
[1]
  PBM binding z-score: 4.49
[2]
  PBM binding z-score: 3.69
[3]
  PBM binding z-score: 1
[4]
  PBM binding z-score: 1.68
[5]
  PBM binding z-score: -0.0491
[6]
  PBM binding z-score: 3.33
[7]
  PBM binding z-score: 4.84
[8]
  PBM binding z-score: 4.84
[9]
  PBM binding z-score: 2.04
[10]
  PBM binding z-score: 4.12
[11]
  PBM binding z-score: -0.189
[12]
  PBM binding z-score: 2.06
[13]
  PBM binding z-score: 0.679
[14]
  PBM binding z-score: 0.0315
[15]
  PBM binding z-score: 1.48
[16]
  PBM binding z-score: 2.72
[17]
  PBM binding z-score: 0.947
[18]
  PBM binding z-score: 2.65
[19]
  PBM binding z-score: 1.04
[20]
  PBM binding z-score: 4.51

## AGTCAAAGTTCTGGACGAGGTAACGTAAAGCACG
[1]
  PBM binding z-score: -0.243
[2]
  PBM binding z-score: -0.501
[3]
  PBM binding z-score: -0.429
[4]
  PBM binding z-score: -0.322
[5]
  PBM binding z-score: -0.689
[6]
  PBM binding z-score: 0.00286
[7]
  PBM binding z-score: 0.557
[8]
  PBM binding z-score: 0.0282
[9]
  PBM binding z-score: -0.285
[10]
  PBM binding z-score: 0.00624
[11]
  PBM binding z-score: -0.983
[12]
  PBM binding z-score: 0.272
[13]
  PBM binding z-score: 0.288
[14]
  PBM binding z-score: 0.0438
[15]
  PBM binding z-score: -0.146
[16]
  PBM binding z-score: -0.238
[17]
  PBM binding z-score: -0.479
[18]
  PBM binding z-score: 0.0945
[19]
  PBM binding z-score: 0.0553
[20]
  PBM binding z-score: 0.168

## CCTAGTTGGTTAAGGTCACACACGCTATAGGTAC
[1]
  PBM binding z-score: 4.71
[2]
  PBM binding z-score: 4.56
[3]
  PBM binding z-score: 2.6
[4]
  PBM binding z-score: 4.3
[5]
  PBM binding z-score: 1.42
[6]
  PBM binding z-score: 4.33
[7]
  PBM binding z-score: 2.68
[8]
  PBM binding z-score: 3.2
[9]
  PBM binding z-score: 1.24
[10]
  PBM binding z-score: 2.39
[11]
  PBM binding z-score: 1.64
[12]
  PBM binding z-score: 2.5
[13]
  PBM binding z-score: 1.48
[14]
  PBM binding z-score: 1.66
[15]
  PBM binding z-score: 3.91
[16]
  PBM binding z-score: 4.46
[17]
  PBM binding z-score: 4.13
[18]
  PBM binding z-score: 4.85
[19]
  PBM binding z-score: 2.51
[20]
  PBM binding z-score: 4.24

## CGTCCAAGGTCATAGGAGGACAGTGAAGACAGAT
[1]
  PBM binding z-score: 7.15
[2]
  PBM binding z-score: 6.2
[3]
  PBM binding z-score: 1.35
[4]
  PBM binding z-score: 4.45
[5]
  PBM binding z-score: 0.52
[6]
  PBM binding z-score: 5.39
[7]
  PBM binding z-score: 4.71
[8]
  PBM binding z-score: 4.97
[9]
  PBM binding z-score: 1.81
[10]
  PBM binding z-score: 3.56
[11]
  PBM binding z-score: 2.87
[12]
  PBM binding z-score: 3.57
[13]
  PBM binding z-score: 0.568
[14]
  PBM binding z-score: 0.524
[15]
  PBM binding z-score: 3.01
[16]
  PBM binding z-score: 5.67
[17]
  PBM binding z-score: 1.55
[18]
  PBM binding z-score: 4.89
[19]
  PBM binding z-score: 1.62
[20]
  PBM binding z-score: 4.98

## CCTACTGGGCCAAGGTCAGTGATCAGTCAAAGCA
[1]
  PBM binding z-score: 0.749
[2]
  PBM binding z-score: 0.797
[3]
  PBM binding z-score: 0.0206
[4]
  PBM binding z-score: 0.924
[5]
  PBM binding z-score: -0.982
[6]
  PBM binding z-score: 2.46
[7]
  PBM binding z-score: 2.73
[8]
  PBM binding z-score: 3.3
[9]
  PBM binding z-score: 0.671
[10]
  PBM binding z-score: 2.45
[11]
  PBM binding z-score: 3.15
[12]
  PBM binding z-score: 4.03
[13]
  PBM binding z-score: 0.453
[14]
  PBM binding z-score: -1.43
[15]
  PBM binding z-score: 1.3
[16]
  PBM binding z-score: 1.14
[17]
  PBM binding z-score: -0.136
[18]
  PBM binding z-score: 1.75
[19]
  PBM binding z-score: -0.243
[20]
  PBM binding z-score: 2.89

## GGGACGAGGGCAAAGTTGATAGCATCTGTCGACG
[1]
  PBM binding z-score: 1.7
[2]
  PBM binding z-score: 1.11
[3]
  PBM binding z-score: -0.058
[4]
  PBM binding z-score: 1.41
[5]
  PBM binding z-score: 0.182
[6]
  PBM binding z-score: 3.68
[7]
  PBM binding z-score: 6.58
[8]
  PBM binding z-score: 6.7
[9]
  PBM binding z-score: 5.3
[10]
  PBM binding z-score: 6.62
[11]
  PBM binding z-score: 2.42
[12]
  PBM binding z-score: 3.76
[13]
  PBM binding z-score: 0.246
[14]
  PBM binding z-score: 0.748
[15]
  PBM binding z-score: 1.07
[16]
  PBM binding z-score: 1.44
[17]
  PBM binding z-score: 0.491
[18]
  PBM binding z-score: 1.48
[19]
  PBM binding z-score: 0.362
[20]
  PBM binding z-score: 2.46
